# Source: PubChem BioAssay (NCI)
# Compounds without any hit were thinned out: in the full panel of roughly 83,000, 20% have a hit.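 How to read the values: 0–100, growth inhibition (40 = 60% inhibited); 0, no net growth; -100 to 0, cell death (-40 = 40% of starting cells died; -100 = all dead).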 Unmarked numbers belong to inactive results. Activity calls are given as the source filed them. How the source made its calls: active means growth percent below 10; inactive means the rest.
# Legend:
# Assay in all cases: NCI-60 one-dose screen, 48 h (100 = growth as untreated, 0 = no growth, -100 = all killed)
# [1] = tested on: DU-145 prostate; conditions: 10 µM unless noted
# [2] = tested on: K-562 leukemia; conditions: 10 µM unless noted
# [3] = tested on: MALME-3M melanoma; conditions: 10 µM unless noted
# [4] = tested on: MDA-MB-231 breast; conditions: 10 µM unless noted
# [5] = tested on: RXF 393 renal; conditions: 10 µM unless noted
# [6] = tested on: SF-268 CNS; conditions: 10 µM unless noted
# [7] = tested on: SF-295 CNS; conditions: 10 µM unless noted
# [8] = tested on: SF-539 CNS; conditions: 10 µM unless noted
# [9] = tested on: UACC-257 melanoma; conditions: 10 µM unless noted
# [10] = tested on: M14 melanoma; conditions: 10 µM unless noted
# [11] = tested on: HCT-15 colon; conditions: 10 µM unless noted
# [12] = tested on: HT29 colon; conditions: 10 µM unless noted
# [13] = tested on: SNB-75 CNS; conditions: 10 µM unless noted
# [14] = tested on: SNB-19 CNS; conditions: 10 µM unless noted
# [15] = tested on: U251 CNS; conditions: 10 µM unless noted
# [16] = tested on: PC-3 prostate; conditions: 10 µM unless noted
# [17] = tested on: SK-MEL-5 melanoma; conditions: 10 µM unless noted
# [18] = tested on: UACC-62 melanoma; conditions: 10 µM unless noted
# [19] = tested on: LOX IMVI melanoma; conditions: 10 µM
# [20] = tested on: SK-MEL-28 melanoma; conditions: 10 µM unless noted
SMILES,growth [1],growth [2],growth [3],growth [4],growth [5],growth [6],growth [7],growth [8],growth [9],growth [10],growth [11],growth [12],growth [13],growth [14],growth [15],growth [16],growth [17],growth [18],growth [19],growth [20]
O=[N+]([O-])c1ccc(-c2nc(N(CCO)CCO)c3ccccc3n2)o1,-22.8% (active),4.2% (active),-74.5% (active),-6.61% (active),-87.1% (active),-16.2% (active),-32.1% (active),-48.9% (active),-36.3% (active),-90% (active),-3.11% (active),-27.7% (active),-91.7% (active),-0.996% (active),7.6% (active),-0.975% (active),-99% (active),-71.6% (active),-65.6% (active),-64.8% (active)
Cc1nc(O)cc(=O)[nH]1,113%,112%,106%,124%,111%,105%,118%,114%,92.1%,105%,119%,108%,97.1%,109%,118%,97%,109%,113%,108%,110%
CC(C)N(C(=O)c1ccccc1)C(C)C,117%,103%,114%,119%,106%,105%,105%,98.3%,104%,97%,104%,107%,100%,113%,95.9%,98.9%,97.7%,108%,104%,105%
CCCCCCCCCCCCCC/C=C\C(CC(=O)O)C(=O)O (stereo not drawn),110%,154%,123%,102%,117%,103%,110%,108%,107%,103%,107%,103%,90.1%,103%,107%,96.2%,104%,100%,110%,108%
COC1(OC)C2(Cl)C(Cl)=C(Cl)C1(Cl)C1COCC12 (stereo not drawn),102%,97.3%,110%,105%,103%,108%,102%,109%,63.3%,100%,103%,99.3%,86.3%,100%,103%,97.6%,102%,97.4%,107%,105%
CC(=O)N(C)N=Nc1ccc(C)cc1,107%,105%,94.5%,102%,122%,91.3%,101%,101%,101%,96.7%,107%,116%,93.2%,101%,106%,97.7%,103%,101%,98.1%,116%
O=Cc1ccc(Cl)c(Cl)c1,94.8%,104%,98.7%,116%,94.3%,101%,119%,117%,96.4%,102%,110%,106%,88.4%,111%,104%,94.6%,110%,102%,95%,107%
CC(=O)O[C@H]1CC[C@]2(C)C3=C(C(=O)C[C@H]2C1(C)C)[C@]1(C)CC[C@H]([C@H](C)CCC(=O)O)[C@@]1(C)CC3=O,108%,86.8%,98.1%,107%,110%,111%,96.4%,96.2%,113%,99.3%,95.5%,89.7%,91.7%,108%,101%,92.4%,102%,106%,98.1%,105%
COC1=C(OC)C(=O)C(SC/C=C(\C)CCCC(C)CCCC(C)CCCC(C)C)=CC1=O (stereo not drawn),32%,8.26% (active),5.25% (active),15.5%,-0.159% (active),28.7%,16.5%,16.9%,13.6%,26.9%,17.2%,56.2%,27.8%,24.6%,15.4%,10.8%,-67.3% (active),26.7%,17.2%,40.8%
O=Cc1c(O)c2ccccc2[nH]c1=O,158%,111%,139%,99.6%,114%,110%,109%,97.9%,84.8%,94.4%,95.2%,116%,77.9%,104%,94.3%,94.4%,95.1%,87.9%,98.5%,107%
CCCC(=O)CC(=O)c1ccccc1,106%,112%,107%,111%,93.6%,97.3%,97%,104%,80.9%,100%,103%,91.1%,105%,103%,86%,94.7%,99.5%,103%,97.5%,107%
COc1c(CNC(=O)CCl)cc2[nH]c(C)cc2c1CNC(=O)CCl,65.8%,63.5%,82%,87.7%,60.8%,59.4%,64.7%,72.3%,51.9%,47.3%,70.5%,38.3%,69.6%,83.5%,10.3%,67.9%,44.1%,30.6%,34%,63.2%
O=[N+]([O-])c1c(O)c(CNCCCO)cc(CNCCCO)c1O,132%,95.9%,109%,99.8%,99.7%,118%,106%,94.6%,108%,107%,106%,107%,91.2%,105%,99.6%,88.7%,119%,97.7%,93.9%,121%
Cc1ccc(S(=O)(=O)CCCl)cc1,112%,95.6%,117%,117%,100%,93.8%,111%,100%,100%,104%,90.9%,110%,94.7%,97.1%,101%,90.7%,114%,99.8%,107%,115%
COc1cc(C(=O)O)c(O)c(C(C)(C)C)c1,106%,101%,102%,103%,117%,105%,102%,102%,97.9%,105%,108%,109%,96.8%,98.9%,95.2%,97.6%,96.5%,104%,98.8%,109%
CCOC(=O)c1ccc(NC(C)=O)o1,111%,84.3%,107%,105%,102%,100%,98.5%,105%,80.2%,106%,106%,102%,94.3%,97.1%,94.1%,95.8%,97.9%,90.4%,95.4%,118%
CC(=O)c1cccc(N(C)S(=O)(=O)c2ccc(C)cc2)c1,98.2%,47.8%,84%,93.1%,116%,93%,93.2%,79.1%,94.7%,77.6%,57.2%,72.1%,81.6%,96.8%,87.4%,85.2%,90.1%,96%,82.3%,93.6%

SMILES,growth [1],growth [2],growth [3],growth [4],growth [5],growth [6],growth [7],growth [8],growth [9],growth [10],growth [11],growth [12],growth [13],growth [14],growth [15],growth [16],growth [17],growth [18],growth [19],growth [20]
BrCc1cccc(C[P+](c2ccccc2)(c2ccccc2)c2ccccc2)c1,64.9%,28.8%,38.3%,93.2%,84.4%,56.4%,72.2%,35.4%,14.2%,51.4%,92.5%,50.7%,47.6%,52.3%,19.4%,23.2%,22.6%,54.7%,40.2%,67.6%
NC(=S)N/N=C/c1ccc(Cl)cc1,120%,92.8%,109%,111%,97.4%,109%,97.4%,106%,91.7%,108%,103%,108%,103%,107%,99.7%,99.6%,99.1%,109%,99.1%,107%
C[C@H](CCC[C@H](C)OS(=O)(=O)c1ccccc1)OS(=O)(=O)c1ccccc1,119%,110%,96.9%,103%,142%,105%,102%,91.7%,107%,106%,101%,111%,88%,94.5%,108%,108%,114%,89.8%,101%,118%
CCOC(=O)Nc1nccs1,109%,119%,97.3%,87%,108%,117%,108%,101%,98%,106%,104%,100%,111%,111%,98.9%,97.7%,99.5%,99.7%,103%,111%
CC(=O)CSc1ncnc2nc[nH]c12,94.3%,82.9%,93.4%,87.5%,89.9%,105%,99.7%,94.8%,78.3%,59.2%,96.1%,104%,89.3%,99.7%,101%,92.5%,95.8%,74.6%,42.2%,82.3%
Cc1ccc(OC(=O)c2ccccc2)cc1,114%,101%,123%,126%,107%,108%,117%,106%,94.3%,113%,118%,95.3%,108%,109%,94.8%,105%,101%,112%,105%,120%
CC(=O)NC(CCC(=O)c1ccccc1)C(=O)O (stereo not drawn),107%,108%,96.6%,107%,105%,101%,101%,91.2%,76.7%,90.9%,104%,93.6%,90%,101%,87.6%,80.2%,97%,97.4%,100%,105%
Cc1onc(-c2ccccc2Cl)c1C(=O)Cl,121%,101%,109%,101%,115%,117%,91.7%,113%,103%,108%,98.2%,106%,78.1%,99.2%,96.8%,90.7%,106%,99%,95.1%,92.6%
S=C(Sc1ccc(Cl)cc1)Sc1ccc(Cl)cc1,17.2%,-44% (active),-52.8% (active),-29.5% (active),-85.5% (active),-1.56% (active),66%,37.6%,88%,-45.1% (active),3.17% (active),4.96% (active),46%,83.9%,-43% (active),9.49% (active),65.9%,-47% (active),-100% (active),-64.2% (active)
CCOC(=O)c1ccc(C(C)(C)C)cc1,104%,94.5%,103%,114%,118%,98.9%,108%,110%,99.9%,104%,111%,109%,102%,112%,97.5%,105%,105%,106%,99.8%,109%
C=C(C)[C@@H]1CC[C@]2(CO)CC[C@]3(C)[C@H](CC[C@@H]4[C@@]5(C)CC[C@H](O)C(C)(C)[C@@H]5CC[C@]43C)[C@@H]12,28.2%,24.3%,63%,4.46% (active),-50.7% (active),54.6%,71.4%,-33% (active),6.89% (active),49.3%,89.7%,46.2%,3.72% (active),48%,24.9%,38.7%,-60.5% (active),60.5%,32.2%,–
CC(=O)OC(C)c1cccc(C#N)c1 (stereo not drawn),108%,103%,103%,108%,110%,103%,102%,101%,100%,97.4%,105%,104%,89.7%,105%,99%,96.4%,99.1%,104%,101%,114%
COC1C(=O)CCC2(CO2)C1(O)C1(C)OC1CCC(C)C (stereo not drawn),48.7%,47.6%,103%,107%,69.5%,74.6%,72.9%,88%,39.9%,56.5%,56.4%,60.3%,77.5%,51.5%,42.3%,74.6%,64.6%,70.4%,50.3%,–
CN=S(=O)(OCCCCCOS(=O)(=NC)c1ccc(C)cc1)c1ccc(C)cc1 (stereo not drawn),85.7%,70.4%,100%,97.2%,123%,99%,91.6%,90.7%,124%,96.9%,108%,95.8%,77.1%,97.3%,93.8%,75.6%,93.8%,86.5%,88.1%,93.5%
CCOC(=O)C(C#N)=C1CCN(C)CC1,123%,116%,124%,119%,115%,102%,103%,105%,93.9%,105%,99.5%,113%,102%,101%,104%,87.7%,111%,103%,109%,134%
Cc1ccc(Cc2ccc(C)cc2)cc1,107%,101%,86.9%,123%,99%,106%,101%,106%,93.3%,99.6%,101%,105%,101%,109%,101%,100%,101%,104%,99.4%,107%
